From PubChem BioAssay AID488789 (Broad Institute, 2010)
Results with a measured potency or affinity are listed apart. Records with an inconclusive call do not appear.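 How the source made its calls: active means samples whose fitted half-maximal inhibition concentration is no more than ten times the top valid dose tested; inconclusive means flat response between -70 and -30, or invalid curve fit; inactive means flat within 30 of zero, potency above limit, or signal rising.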

Biological target: Trypsin (Sus scrofa) (UniProt P00761)
Experiment: porcine trypsin inhibitors, dose response, selectivity assay for Rce1 protease inhibitor project, biochemical, quenched peptide fluorescence, cherry-pick (AID 488789)
Conditions: quenched peptide cleavage fluorescence; series mostly up to 10 µM; activity change, negative = inhibition: at the top concentration

Sequence of Trypsin (Sus scrofa) (P00761 whole entry, looked up): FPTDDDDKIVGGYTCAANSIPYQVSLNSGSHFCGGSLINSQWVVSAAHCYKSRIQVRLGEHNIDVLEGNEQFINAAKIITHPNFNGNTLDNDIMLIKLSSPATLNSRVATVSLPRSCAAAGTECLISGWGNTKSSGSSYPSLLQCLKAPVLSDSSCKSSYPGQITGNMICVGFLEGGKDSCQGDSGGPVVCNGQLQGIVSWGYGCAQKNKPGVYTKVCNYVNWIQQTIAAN

Activity change, negative = inhibition, inactive:
CCOc1ccccc1CNC(=O)c1cc2occc2n1C -0.747%, Cc1cc(N/N=C/c2ccc(O)c(C)c2O)nc(-c2ccccc2O)n1 7.21%, CC(C)[C@H](NC(=O)OCc1ccccc1)C(=O)OCC(=O)Nc1c(F)cccc1F -4.5%, CCCN(CCC)CCNC(=O)c1cc2c(-c3ccccc3F)nn(C)c2s1 10.6%, CS(=O)(=O)Cc1ccc(C(=O)N(CCc2ccccc2)Cc2ccccc2)cc1 10.6%, Nc1nc2c(ncn2COC(CO)CO)c(=O)[nH]1 25.9%, COc1ccccc1CC(=O)Nc1ccc2c(C)cc(=O)oc2c1 -1.39%, CCCOc1ccc(-c2c(C(=O)N/N=C/c3cccs3)nnn2-c2nonc2N)cc1 21.4%, O=C(Nc1ccc(S(=O)(=O)Nc2ccccc2)cc1)C1COc2ccccc2O1 (stereo not drawn) 0.348%, CCOc1ccc(-c2c(C(=O)N/N=C/c3cccs3)nnn2-c2nonc2N)cc1 -4.32%, O=C(N/N=C/c1cn(Cc2ccccc2)c2ccccc12)c1cc(O)cc(O)c1 -6.64%, CS(=O)(=O)Nc1ccccc1C(=O)NCc1ccccc1Cl 10.6%, O=C(C1CCC(=O)N(C2CC2)C1)N1CCN(c2ccccc2Cl)CC1 (stereo not drawn) 2.53%, CC(C)C(NC(=O)c1ccco1)C(=O)NCC(c1ccco1)N1CCCCC1 (stereo not drawn) 7.33%, N#CC(C#N)=C1NC(N)=C(C#N)C(c2ccccc2)=C1C#N -9.18%, COc1ccc(Cc2nc3ccc(C(=O)N4CCCC4)cc3o2)cc1 15.7%, CN(C)C(=O)COc1ccc2ccc(=O)oc2c1 -6.92%, COCCNc1nc(N)c([N+](=O)[O-])c(N2CCCCCC2)n1 13.4%, CCOC(=O)C1CCCN(C(=O)CCn2nnnc2CN2CCOCC2)C1 (stereo not drawn) 21%, CCN(CC)c1ccc(/C=N/NC(=O)C(O)(c2ccccc2)c2ccccc2)o1 15.6%, CCOc1ccc2[nH]c(=O)c(CN(CCN3CCOCC3)Cc3nnnn3C(C)(C)CC)cc2c1 3.69%, CC(C)c1c(C(=O)N/N=C/c2ccsc2)nnn1-c1nonc1N 22.4%, CSc1nnc(-c2sc(-c3ccccc3)nc2C)n1C 12.8%, CS(=O)(=O)Nc1ccccc1C(=O)NC1CC2CCC1C2 (stereo not drawn) 8%, Cc1cc(NS(=O)(=O)c2ccccc2)c([N+](=O)[O-])cc1C -5.69%, O=C(O/N=C\c1ccc(N2CCCCC2)c([N+](=O)[O-])c1)c1cccc(C(F)(F)F)c1 -2.32%, O=C(c1cn(-c2ccccc2)nc1-c1cccs1)N1CCN(c2ccccn2)CC1 -4.36%, Cc1ccc(S(=O)(=O)Nc2ccccc2C(=O)NCC2CCCO2)cc1 (stereo not drawn) -0.29%, Cc1nc(N2CCOCC2)c2c(C)c(C(=O)Nc3ccccc3C(F)(F)F)sc2n1 -6.97%, CC1(c2nnc(-c3cccc(Cl)c3)o2)CC(c2cccc(F)c2)=NO1 (stereo not drawn) 5.97%, NCCCn1c(C(=O)c2cc(Cl)c(N)c(Cl)c2)c2ccc(C(F)(F)F)cc2[n+]1[O-] 3.83%, Oc1c(N=NC(=S)Nc2ccccc2F)c2ccccc2n1Cc1ccccc1F 2.08%, CCC1CCCCN1C(=O)NC(=O)c1ccccc1 (stereo not drawn) 10.3%, COC(C[C@H](O)C[C@H](O)[C@@H](C)OCc1ccccc1)OC 4.45%, CCN(Cc1ccccc1)S(=O)(=O)c1ccc(C(=O)N(CCCN(C)C)c2nc3cc(C)cc(C)c3s2)cc1 1.82%, CC(C)CC(=O)Nc1ccc2oc(-c3cccnc3)nc2c1 44.1%, CCCCn1c(=O)[nH]c(=O)c2c1nc(-c1ccc(OC)c(Br)c1)n2CC(C)C 11.2%, Nc1nonc1-n1nnc(C(=O)N/N=C/c2ccoc2)c1CSc1ccccc1 1.11%
